Compounds without any hit were thinned out: in the full panel of roughly 83,000, 20% have a hit.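 Negative percent growth values reflect cell death: -40 means 40% of the cells present at the start died, and -100 means all died.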 Values without a mark were called inactive. Active and inactive are the calls of the source. How the source made its calls: active means growth percent below 10; inactive means the rest.

Among the test systems are HCT-15 colon; HT29 colon; SNB-75 CNS; SNB-19 CNS; U251 CNS; PC-3 prostate; SK-MEL-5 melanoma; UACC-62 melanoma; LOX IMVI melanoma; SK-MEL-28 melanoma; SK-MEL-2 melanoma; EKVX NSCLC; SN12C renal; UO-31 renal; TK-10 renal; ACHN renal; CAKI-1 renal; CCRF-CEM leukemia; MOLT-4 leukemia; A498 renal.
What all share (assay): NCI-60 one-dose screen, 48 h (100 = growth as untreated, 0 = no growth, -100 = all killed)
Holding throughout (conditions): 10 µM unless noted

Take `Fc1ccc2c(-c3cncn3CCc3ccccc3)c[nH]c2c1`: the growth was 95.7% in the experiment with HCT-15 colon; 85.4% in the experiment with HT29 colon; 47.7% with SNB-75 CNS; 85.1% in the experiment with SNB-19 CNS; 91.9% in the experiment with U251 CNS; 86.8% in the experiment with PC-3 prostate. Besides, the growth was 90.2% with SK-MEL-5 melanoma; 73.3% with UACC-62 melanoma; 94.8% in the experiment on LOX IMVI melanoma; 98.8% with SK-MEL-28 melanoma; 94.1% with SK-MEL-2 melanoma; 79.4% in the experiment with EKVX NSCLC. Moreover, the growth in the experiment on SN12C renal is 77%; with UO-31 renal it was 68.1%; with TK-10 renal, 135%; in the experiment on ACHN renal, 96.7%; in the experiment on CAKI-1 renal it was 75.2%; in the experiment with CCRF-CEM leukemia, 79.4%. In the experiment with MOLT-4 leukemia, the growth was 91.2%.
For `CN(C)CC(O)c1ccc(/C=C/c2ccc(Cl)cc2)cc1` (stereo not given), the growth in the experiment with HCT-15 colon was -51.7% (active); in the experiment on HT29 colon it was -69.5% (active); in the experiment with SNB-75 CNS, -24.8% (active); with SNB-19 CNS, 32.1%; in the experiment on U251 CNS, -94% (active); in the experiment on PC-3 prostate, -30.3% (active). In addition, the growth is -91.5% (active) in the experiment on SK-MEL-5 melanoma; -79% (active) in the experiment with UACC-62 melanoma; -54.2% (active) in the experiment with LOX IMVI melanoma; -88.2% (active) in the experiment with SK-MEL-28 melanoma; -63.9% (active) in the experiment on SK-MEL-2 melanoma; 29.7% with EKVX NSCLC. Moreover, the growth in the experiment with SN12C renal is -12.3% (active); in the experiment on UO-31 renal, -67.2% (active); in the experiment with TK-10 renal it was -91.5% (active); with ACHN renal, -50.1% (active); in the experiment on CAKI-1 renal, -46.1% (active); with CCRF-CEM leukemia, -43.8% (active). Also, in the experiment on MOLT-4 leukemia, the growth was -29.7% (active).
With `N#C/C(=C\c1ccc(Cl)cc1)n1nnc2cc(F)c(F)cc21`, the growth in the experiment with HCT-15 colon was 2% (active); in the experiment with HT29 colon it was 9.95% (active); with SNB-75 CNS it was 15.9%; in the experiment with SNB-19 CNS, 34.5%; in the experiment on U251 CNS, 18.1%; in the experiment on PC-3 prostate, 30.9%. The growth with SK-MEL-5 melanoma was 8.38% (active); in the experiment with UACC-62 melanoma it was 21%; in the experiment with LOX IMVI melanoma, -63.5% (active); in the experiment on SK-MEL-28 melanoma, 29.6%; in the experiment with SK-MEL-2 melanoma, 38.6%; in the experiment with EKVX NSCLC it was 59.3%. The growth in the experiment on SN12C renal was 8.61% (active); with UO-31 renal, -17.5% (active); with TK-10 renal it was 16.9%; in the experiment with ACHN renal it was 9.15% (active); in the experiment with CAKI-1 renal, 18%; in the experiment on CCRF-CEM leukemia it was -8.83% (active). Also, the growth with MOLT-4 leukemia is 1.3% (active).
As for `Cn1cc(CC2CC(=O)N(c3ccccc3)C2=O)sc1=NC(=O)c1ccccc1` (stereo not given), the growth is 101% in the experiment on HCT-15 colon; 103% in the experiment with HT29 colon; 82% in the experiment on SNB-75 CNS; 100% in the experiment on SNB-19 CNS; 102% in the experiment on U251 CNS; 95.5% in the experiment on PC-3 prostate. Moreover, the growth in the experiment on SK-MEL-5 melanoma was 101%; in the experiment on UACC-62 melanoma, 93.3%; in the experiment on LOX IMVI melanoma, 102%; in the experiment on SK-MEL-28 melanoma, 98.1%; with SK-MEL-2 melanoma, 106%; with EKVX NSCLC, 95.1%. Moreover, the growth with SN12C renal is 103%; in the experiment on UO-31 renal, 83.5%; in the experiment on TK-10 renal, 102%; in the experiment with ACHN renal, 101%; with CCRF-CEM leukemia, 108%; in the experiment on MOLT-4 leukemia, 106%.
As to `COc1ccc(/C=C/c2nc(Nc3cccc(NC(C)=O)c3)c3ccccc3n2)cc1`, the growth is 70.9% with HCT-15 colon; 85% with HT29 colon; 90.5% in the experiment with SNB-75 CNS; 92.4% with SNB-19 CNS; 88.5% in the experiment on U251 CNS; 90% in the experiment with PC-3 prostate. Further, the growth with SK-MEL-5 melanoma is 87.5%; in the experiment on UACC-62 melanoma, 44.2%; with LOX IMVI melanoma, 59.3%; in the experiment with SK-MEL-28 melanoma, 104%; with SK-MEL-2 melanoma, 91.9%; with EKVX NSCLC, 94.3%. Also, the growth in the experiment with SN12C renal is 89.1%; with UO-31 renal, 68.3%; in the experiment on TK-10 renal it was 92.7%; in the experiment on ACHN renal it was 78.3%; with A498 renal, 9.66% (active); in the experiment on CCRF-CEM leukemia, 82.5%. Further, the growth in the experiment on MOLT-4 leukemia was 87%.
Consider `CCCOC(=O)N[C@H]1CCc2c(Cl)c(OC)c(OC)c(OC)c2-c2ccc(SC)c(=O)cc21`, for which the growth with HCT-15 colon was 12.9%; in the experiment on HT29 colon it was 14.7%; in the experiment with SNB-75 CNS, 31.2%; with SNB-19 CNS, 31%; in the experiment with U251 CNS, 23.2%; with PC-3 prostate, 24%. Moreover, the growth was -10.3% (active) with SK-MEL-5 melanoma; 30.9% in the experiment with UACC-62 melanoma; 10.7% in the experiment with LOX IMVI melanoma; 68.8% with SK-MEL-28 melanoma; 48.2% in the experiment on SK-MEL-2 melanoma; 48.1% in the experiment on EKVX NSCLC. Also, the growth was 20.5% in the experiment with SN12C renal; 23.1% in the experiment on UO-31 renal; 49.3% in the experiment with TK-10 renal; 30.7% with ACHN renal; 13.8% in the experiment on CAKI-1 renal; 7.4% (active) in the experiment on CCRF-CEM leukemia. Besides, the growth in the experiment on MOLT-4 leukemia is 8.02% (active).
As for `O=C(c1nc2ccccc2[nH]1)C1C(c2ccc(Br)cc2)C2CC3CCCC[C@H]3N2[C@@]12C(=O)Nc1cc(Cl)ccc12` (stereo not given in full), the growth in the experiment with HCT-15 colon was 23.7%; with HT29 colon, 27.9%; in the experiment on SNB-75 CNS, 49.1%; in the experiment on SNB-19 CNS, 49.8%; with U251 CNS, 43.9%; with PC-3 prostate, 28.4%. For the same compound, the growth with SK-MEL-5 melanoma is 51%; in the experiment on UACC-62 melanoma, 58%; in the experiment on LOX IMVI melanoma, 30%; in the experiment with SK-MEL-28 melanoma, 62.4%; with SK-MEL-2 melanoma, 73.3%; in the experiment with EKVX NSCLC, 37%. Moreover, the growth in the experiment with SN12C renal was 39.7%; in the experiment on UO-31 renal it was 20.6%; with TK-10 renal it was 40.7%; in the experiment with ACHN renal it was 29.9%; in the experiment with CAKI-1 renal, 17.7%; with CCRF-CEM leukemia, 32%. For the same compound, the growth with MOLT-4 leukemia was 6.93% (active).
Take `O=C(CCN1CCCC1)Nc1ccc2c(Nc3ccc(Br)cc3)c3ccccc3nc2c1`: the growth is -73.9% (active) in the experiment with HCT-15 colon; 1.67% (active) in the experiment with HT29 colon; 37.3% in the experiment with SNB-75 CNS; -0.557% (active) with SNB-19 CNS; -51% (active) with U251 CNS; 4.09% (active) in the experiment on PC-3 prostate. Further, the growth is 31.7% with SK-MEL-5 melanoma; 77.8% in the experiment on UACC-62 melanoma; -92.4% (active) in the experiment with LOX IMVI melanoma; -28.6% (active) in the experiment with SK-MEL-28 melanoma; 97.1% in the experiment with SK-MEL-2 melanoma; 59.5% in the experiment with EKVX NSCLC. Further, the growth was 30% in the experiment with SN12C renal; -96.8% (active) with UO-31 renal; -36.1% (active) in the experiment with TK-10 renal; 29.4% in the experiment with ACHN renal; -15.6% (active) with CCRF-CEM leukemia; -33.8% (active) with MOLT-4 leukemia.

The record behind these values is PubChem BioAssay (NCI).
